Records with an inconclusive call do not appear. Activity calls are given as the source filed them. Calls follow the shape of the dose curve; as a rule, active = well fitted cell-killing curve with a large enough effect; inconclusive = small, poorly fitted or top-dose-only effect, or effect the other way; inactive = no such curve, though single readings can be large or run the other way.

Drawing on PubChem BioAssay (NCATS), this text covers Potency for 21 compounds.

The nature of test [1]: Quantitative High-Throughput drug screen in 47 multiple myeloma cell lines against the NCATS MIPE library collection: XG1_PLB cell viability assay (AID 1919866). Also: nearly all actives have a fitted effect of over 35% in size. Summed up: (§1)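 ATP-based luminescence (CellTiter-Glo, 5 min RT incubation) quantified surviving cells following two days' treatment with MIPE 4.0 agents at 37 °C, 5% CO2.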
Test [2] is described as follows: Quantitative High-Throughput drug screen in 47 multiple myeloma cell lines against the NCATS MIPE library collection: VP6_DJ cell viability assay (AID 1919867). Also: nearly all actives have a fitted effect of over 40% in size. Summed up:
as §1

A short description of test [3]: Quantitative High-Throughput drug screen in 47 multiple myeloma cell lines against the NCATS MIPE library collection: UTMC2_PLB cell viability assay (AID 1919868). Also: nearly all actives have a fitted effect of over 55% in size. Particulars: CellTiter-Glo ATP luminescence, 48 h; viability (% of DMSO control): at 45.8 µM (top of the series). A digest of the protocol: as §1
Test [4] in a line: Quantitative High-Throughput drug screen in 47 multiple myeloma cell lines against the NCATS MIPE library collection: PE2_PLB cell viability assay (AID 1919869). Also: nearly all actives have a fitted effect of over 35% in size. Summed up: as §1
A short description of test [5]: Quantitative High-Throughput drug screen in 47 multiple myeloma cell lines against the NCATS MIPE library collection: PCM6_Riken cell viability assay (AID 1919870). Also: nearly all actives have a fitted effect of over 30% in size. Summed up: as §1
Test [6] can be described thus: Quantitative High-Throughput drug screen in 47 multiple myeloma cell lines against the NCATS MIPE library collection: KMS11_JCRBsus cell viability assay (AID 1919873). Also: nearly all actives have a fitted effect of over 50% in size. Summed up: as §1
A short description of test [7]: Quantitative High-Throughput drug screen in 47 multiple myeloma cell lines against the NCATS MIPE library collection: KMS28BM_JCRB cell viability assay (AID 1919874). Also: nearly all actives have a fitted effect of over 35% in size. A digest of the protocol: as §1
Test [8] in a line: Quantitative High-Throughput drug screen in 47 multiple myeloma cell lines against the NCATS MIPE library collection: OPM2_DSMZ cell viability assay (AID 1919872). Also: nearly all actives have a fitted effect of over 30% in size. A digest of the protocol: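 Inhibition of cell viability is measured here. Each line was plated at 500 cells per well, treated with MIPE 4.0 drugs, kept 48 hours at 37C, then assayed for ATP content by CellTiter-Glo luminescence.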

Test [9] can be described thus: Quantitative High-Throughput drug screen in 47 multiple myeloma cell lines against the NCATS MIPE library collection: RPMI8226_ATCC cell viability assay (AID 1919871). Also: nearly all actives have a fitted effect of over 30% in size. A digest of the protocol: as §1
Potency is read from the fitted curve at half-maximal effect.

Take `CN1CCN(c2ccc([N+](=O)[O-])c3no[n+]([O-])c23)CC1`: the Potency is 20.9 µM (active) in test [1]; 14.8 µM (active) in [2]; 18.7 µM (active) in [3]; 23.5 µM (active) in test [4]; 5.9 µM (active) in [5]; 23.5 µM (active) in test [6]. The Potency in test [7] is 18.7 µM (active).
On to `CC(C)(C)c1cc(C=C(C#N)C#N)cc(Br)c1O`, for which the Potency was 11.8 µM (active) in test [1], 11.8 µM (active) in test [2], 5.26 µM (active) in test [4] and 18.7 µM (active) in test [5].
Turning to `CC(=O)OCC1=C(C(=O)O)N2C(=O)[C@@H](N)[C@@H]2SC1`, the Potency entry in test [1], in test [2], in [4], in test [5], in [8] and in test [6] was “inactive” in each case. Moreover, the Potency entry in [7] is “inactive”.
As to `CO[C@H]1CCC(O[C@H]2C[C@H]([C@]3(C)CC[C@]4(C[C@H](O)[C@@H](C)[C@@H]([C@@H](C)C=C(C)C(=O)[C@H](C)C[C@H](C)C(=O)O)O4)O3)O[C@]3(O[C@@H]([C@H]4O[C@@](O)(CO)[C@H](C)C[C@H]4C)C[C@H]3C)[C@H]2C)O[C@H]1C` (stereo partly drawn), the Potency in test [1] is 1.18 µM (active); in [2], 1.05 µM (active); in test [4], 1.18 µM (active); in [5] it was 0.935 µM (active); in test [9], 0.935 µM (active); in [8], 0.296 µM (active). The Potency in [6] is 0.935 µM (active); in test [7], 0.332 µM (active).
As for `C=C[C@@H]1CN2CCC1C[C@H]2[C@H](O)c1ccnc2ccccc12` (stereo partly drawn), the Potency in test [1] is 16.6 µM (active); in test [2], 26.4 µM (active); in [4], 20.9 µM (active); in test [5], 14.8 µM (active); in [9], 18.7 µM (active).
Consider `C[C@@H]1CC[C@H]2[C@@H](C)C(=O)O[C@@H]3O[C@@]4(C)CC[C@H]1[C@]32OO4`, for which the Potency was 5.9 µM (active) in test [1], 0.743 µM (active) in test [4], 6.62 µM (active) in test [5] and 0.264 µM (active) in test [8]. Further, the Potency result in [6] is “inactive”.
Take `CC(C)[C@H]1C(=O)N[C@H](CO)Cc2c[nH]c3cccc(c23)N1C`: the Potency result in [1], in test [2] and in test [6] was “inactive” throughout. Also, the Potency was 0.264 µM (active) in test [5] and 0.0662 µM (active) in test [8].
As to `O=C(N[C@H]1CN2CCC1CC2)c1ccc(Cl)cc1`, the Potency in [1] is 6.62 µM (active); in [2], 7.43 µM (active); in test [5] it was 8.33 µM (active). For the same compound, the Potency entry in [9], in test [8] and in test [7] was “inactive” in each case.
Take `c1cc2c(cc1[C@H]1OC[C@H]3[C@H]1CO[C@H]3c1ccc3c(c1)OCO3)OCO2`: the Potency result in [1], in test [2], in [5], in test [9], in [8] and in test [6] was “inactive” each time. Further, the Potency result in [7] was “inactive”.
As to `COc1ccc2c(c1)[C@]13CCCCC1C(C2)N(C)CC3` (stereo partly drawn), the Potency result in test [1], in test [4], in test [5], in test [9], in test [8] and in [6] was “inactive” in each case.
With `CC(C)N[C@@H]1CCn2c(=O)[nH]c3cccc(c32)[C@@H]1O`, the Potency in test [1] is 3.32 µM (active); in test [4] it was 4.18 µM (active); in test [5], 5.26 µM (active).
Consider `O=[N+]([O-])c1ncc[nH]1`, for which the Potency entry in test [1], in test [4], in test [9] and in test [8] was “inactive” in each case.
Regarding `CN(C)[C@@H]1C(=O)C(C(N)=O)=C(O)[C@@]2(O)C(=O)C3=C(O)c4c(O)cccc4[C@@](C)(O)[C@H]3[C@H](O)[C@@H]12`, the Potency in [1] is 16.6 µM (active); in test [2] it was 23.5 µM (active); in test [8] it was 20.9 µM (active). The Potency result in test [5], in test [6] and in [7] was “inactive” in each case.
For the compound `NC1CC1c1ccccc1` (stereo not drawn), the Potency result in [1], in [4], in test [5], in test [9], in test [8] and in test [6] was “inactive” in each case. In addition, in test [7], the Potency result is “inactive”.
Consider `O=C1CCC[C@@H]2[C@H]3CCCN4CCC[C@@H](CN12)[C@@H]34`, for which the Potency result in test [1], in test [3], in [4], in [5], in test [8] and in test [6] was “inactive” throughout. Also, in [7], the Potency result was “inactive”.
As for `c1ccc(CCCN2CCN(CCOC(c3ccccc3)c3ccccc3)CC2)cc1`, the Potency is 20.9 µM (active) in test [1]; 18.7 µM (active) in test [4]; 26.4 µM (active) in test [5]; 20.9 µM (active) in test [9]; 26.4 µM (active) in test [8]; 20.9 µM (active) in test [6]. For the same compound, the Potency in test [7] was 20.9 µM (active).
For the compound `CCCN1CCO[C@@H]2c3cc(O)ccc3OC[C@@H]21`, the Potency result in [1], in test [4], in [5], in test [9], in test [8] and in [6] was “inactive” each time.
In the case of `Cc1ccccc1-n1c(Cn2ncc3c(N)ncnc32)nc2cccc(C)c2c1=O`, the Potency in [1] is 0.296 µM (active); in test [2], 0.166 µM (active); in test [5], 0.296 µM (active); in test [9], 8.33 µM (active); in test [8], 8.33 µM (active); in [6] it was 1.05 µM (active).
Consider `CC(=O)N(C)c1cccc(-c2ccnc3c(C(=O)c4cccs4)cnn23)c1`, for which the Potency entry in [1], in test [4], in test [5], in [8] and in [7] was “inactive” each time. Also, the Potency in [6] was 18.7 µM (active).
As for `CCNC(=O)C[C@@H]1N=C(c2ccc(Cl)cc2)c2cc(OC)ccc2-n2c(C)nnc21`, the Potency was 0.833 µM (active) in test [1]; 0.296 µM (active) in test [2]; 2.96 µM (active) in test [4]; 1.18 µM (active) in [9]; 0.105 µM (active) in test [6].
For the compound `CCOP(=O)(OCC)C(C)NC(=O)N(CCCl)N=O` (stereo not drawn), the Potency result in test [1], in [4], in [5], in [9], in test [6] and in [7] was “inactive” throughout.
